JMJD2A Tudor inh = blocks the human JMJD2A Tudor domain. O75164. Potency, µM (series often up to 114 µM), usual class: inhibitors. AlphaScreen JMJD2A-Tudor / H3K4me3 peptide binding. 390,000 tested, 4.4% active. AID 504339; further: nearly all actives have a fitted effect of over 50% in size
G9a inh = inhibitors of human histone lysine methyltransferase G9a | G9a H3K9 monomethylation, AlphaScreen, 2 h | 350,000 tested, 8.8% active | Q96KQ7 | Potency, µM (series often up to 102 µM), hits mostly inhibitors; further: nearly all actives have a fitted effect of over 75% in size
Target sequence (Q96KQ7 913-1193 limits assumed): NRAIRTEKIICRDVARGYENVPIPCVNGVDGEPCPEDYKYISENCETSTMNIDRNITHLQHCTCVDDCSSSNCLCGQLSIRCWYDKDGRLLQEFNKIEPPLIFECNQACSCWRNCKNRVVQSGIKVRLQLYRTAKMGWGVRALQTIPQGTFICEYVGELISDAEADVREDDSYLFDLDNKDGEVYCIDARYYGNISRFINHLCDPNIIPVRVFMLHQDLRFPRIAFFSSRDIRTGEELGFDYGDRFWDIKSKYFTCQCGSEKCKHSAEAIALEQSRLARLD
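G9a (20 nM) preincubated 15 min RT with compounds, then 500 nM biotinylated H3K9 peptide and 20 uM SAM added; 2 h RT reaction. Monomethyl-H3K9 product detected by AlphaScreen with anti-H3K9me1 antibody, streptavidin donor and anti-rabbit IgG acceptor beads.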
HP1b chromo inh = HP1-beta chromodomain-methylated histone interaction inhibition. AlphaScreen HP1-beta / biotin-H3K9me3 peptide binding. Potency, µM (highest dose often 114 µM), most hits filed as inhibitors. P83916. 390,000 tested, 0.56% active; further: nearly all actives have a fitted effect of over 70% in size
Target sequence (P83916 whole entry, looked up): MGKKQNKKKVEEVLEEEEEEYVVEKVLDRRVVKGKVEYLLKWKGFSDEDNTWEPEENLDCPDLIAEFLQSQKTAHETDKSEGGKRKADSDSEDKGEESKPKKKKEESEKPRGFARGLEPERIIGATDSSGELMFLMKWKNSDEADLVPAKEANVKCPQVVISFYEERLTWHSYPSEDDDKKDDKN
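HP1-beta protein (50 nM final) preincubated 30 min at room temperature with biotinylated H3(1-18)K9me3 peptide (50 nM) in PBS pH 7.4, 0.01% Tween-20, then compound added for 30 min. AlphaScreen streptavidin donor/nickel chelate acceptor beads (10 ug/mL final), 30 min dark, luminescence read.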
Sfp inh = inhibitors of Bacillus subtilis Sfp phosphopantetheinyl transferase; Potency, µM, actives largely listed as inhibitors; 310,000 tested, 3.5% active; Biochemical Sfp PPTase activity, qHTS; Q9F4F7;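 further: the enzyme is Sfp with the accession as filed and its product quenches rhodamine fluorescence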
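Buffer: 50 mM Hepes-Na pH 7.6, 10 mM MgCl2, 0.01% Nonidet P-40, 0.01% BSA. Enzyme 15 nM, pre-exposed to compound 15 min; substrates then added and fluorescence change tracked over 30 min.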
BAZ2B block = BAZ2B (human) inhibition; Potency, µM (top dose mostly 114 µM), usual class: inhibitors; Q9UIF8; AlphaScreen BAZ2B-H3K14Ac peptide displacement; 360,000 tested, 4.4% active; further: nearly all actives have a fitted effect of over 60% in size
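Inhibition is scored as reduced AlphaScreen emission. The BAZ2B/b-H3(5-23)K14Ac complex (50 nM each) in PBS pH 7.4, 0.01% Tween-20 meets compound (up to 110 uM) for 30 min at RT before bead addition.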
A number is an active result; i = inactive; ? = inconclusive; nt = no result shown; [ ] = dose if it differs, or a comment. In the library only some 12% were active in any assay of this set; here they are far more common. The call rests on the fitted dose curve; in most records, active means well fitted curve in the direction sought with a large enough effect; inconclusive means small, poorly fitted or top-dose-only effect, or another doubt; inactive means no such curve, though single readings can be large; an effect the other way counts as inactive or inconclusive.

SMILES	JMJD2A Tudor inh	G9a inh	HP1b chromo inh	Sfp inh	BAZ2B block
N#C/C(=C\c1ccc(-c2ccc(F)cc2F)o1)c1nc2ccccc2[nH]1	?	i	i	nt	i
C/C(=N/NS(=O)(=O)c1cc(C)ccc1C)c1c[nH]c2ccccc12	i	?	i	i	i
COCCCNC(=O)c1ccc(S(=O)(=O)c2ccc(C)cc2)c(NC(C)=O)c1	i	i	i	i	i
Nc1ccc(-c2cc3ccccc3oc2=O)cc1	i	i	i	i	i
Cc1cc(N2CCN(c3ccccc3)CC2)nc(-n2nc(C)cc2C)n1	45µM	i[2.33 µM]	i	i	?
COc1ccc2nc(C)cc(Nc3ccc(C(=O)O)cc3)c2c1	i	i[2.33 µM]	i	i	i
Cc1ccc(/C=N\NC(=O)CNC(=O)C23CC4CC(CC(C4)C2)C3)o1	i	i[12.7 µM]	i	56µM	i
[O-]/C(=C(\C(=S)Nc1cccc2ccccc12)[n+]1ccccc1)c1ccc2c(c1)OCCO2	?	8.9µM	i	45µM	56µM
Cc1c(Cl)cccc1NC(=O)Cn1nnc2sc3c(c2c1=O)CCCC3	i	i	i	nt	i
COc1cc(/C=C(\C#N)C(=O)c2c(C)[nH]c3ccccc23)cc(OC)c1OC	28µM	45µM	?	i	i
CC1CCCCC1NCC(=O)NCc1ccc(F)cc1 (centres undefined)	1.26µM	10µM	?	i	50.1µM
O=C(COC(=O)c1cc(=O)c2ccccc2o1)NCC1CCCCC1	i	i	i	i	i
CCS(=O)(=O)c1ncc(Cl)c(C(=O)N2CCN(c3cccc(Cl)c3)CC2)n1	i	13µM	i	nt	i
CCN(CC)CCC(C)OC(c1ccccc1)c1ccccc1 (centres undefined)	25.1µM	?	i	i	i
COc1ccc(-c2ccc3c(c2)S(=O)(=O)c2cccc(C(=O)NC4CC4)c2C3=O)cc1OC	i	i[0.501 µM]	i	nt	?
Cc1ccc(C(=O)NN2C(=O)/C(=C/c3cccn3C)SC2=S)cc1	?	?	?	20µM	22µM
O=C(Nc1ccc(S(=O)(=O)Nc2cnc3ccccc3n2)cc1)c1ccc(Br)o1	i	45µM	i	i	i
O=C1C(=O)N(c2ccccn2)C(c2ccc(F)cc2)/C1=C(/O)c1ccc(Br)cc1 (centres undefined)	i	i[0.501 µM]	i	i	i
Cc1ccc(-c2nnn(CC(=O)N(c3ccccc3)C(C(=O)NC(C)(C)C)c3cccs3)n2)o1 (centres undefined)	i	i	i	i	i
CC1CCc2cc(F)ccc2N1C(=O)c1cccs1 (centres undefined)	i	i	i	i	i
CCCCCn1c(CN2CCN(c3cccc(Cl)c3)CC2)nc2c1c(=O)n(C)c(=O)n2C	i	44.7µM	i	i	?
Cc1cc(Cl)ccc1NC(=O)COC(=O)c1nc2nccc(C)n2n1	i	i	i	i	i
COc1ccc(OC)c(NC(=O)C2CCN(Cc3cnn(-c4ccccc4)c3-n3cccc3)CC2)c1	50µM	45µM	?	i	?
CC1CCN(CCOc2ccc(Cl)c(Cl)c2)CC1	10µM	?	?	i	i
CC(C)=NNc1nc2c(c(=O)n(C)c(=O)n2C)n1C	i	nt	i	22µM	?
SMILES	JMJD2A Tudor inh	G9a inh	HP1b chromo inh	Sfp inh	BAZ2B block
CCn1c(SCCN2CCCCC2)nc2c1c(=O)n(C)c(=O)n2C	i	nt	71µM	nt	nt
CC1CC(C)CN(C(=O)c2nn(C)c3c2CSc2ccccc2-3)C1 (centres undefined)	i	nt	i	i	i
Nc1c(S(=O)(=O)c2ccccc2)cnc2c(-c3ccc(F)cc3)cnn12	i	i	i	i	i
CC(=O)Nc1ccc(S(=O)(=O)N(C)CC(=O)OCC(=O)N2CCN(C(=O)c3ccco3)CC2)cc1	i	i[0.501 µM]	i	nt	?
CC(C)Cn1c(-c2ccccc2F)n[nH]c1=S	4µM	1.4µM	i	?	i
O=[N+]([O-])c1cc(C(F)(F)F)ccc1N1CCCC(O)C1 (centres undefined)	i	?	i	i	i
CCc1ccc(-n2cccc2/C=C2/C(=N)N3C(=NC2=O)SN=C3S(C)(=O)=O)cc1	56µM	45µM	i	i	40µM
CCNc1nc(-c2ccc(OC(F)F)cc2)c(C)s1	i	39.8µM	i	?	i
CC(C)(C)c1ccc(OCCCC(=O)Nc2cccc(S(=O)(=O)N3CCOCC3)c2)cc1	i	i	i	nt	i
Cc1cc(-c2nnc(SCC(=O)Nc3ccc(F)cc3F)n2N)n[nH]1	i	?	i	i	i
CC(=O)N1CCN(CC(=O)c2ccc(Br)cc2)CC1	i	2µM	i	i	i
O=C(NC(=S)Nc1cccc2cc(O)ccc12)c1ccccc1Br	?	31.6µM	i	i	?
c1ccc(SCc2nc3ccccc3s2)nc1	i	35µM	i	?	i
N/C(Cc1cccc2ccccc12)=N\OC(=O)c1ccc(Br)o1	nt	45µM	nt	i	i
Fc1ccccc1-c1csc(=Nc2cccnc2)n1CCCn1ccnc1	?	44.7µM	i	i	44.7µM
C[C@H](N)c1nnc(SCC(=O)N(C)C)o1	?	8.9µM	i	?	?
O=C(NC(=S)NCc1cccnc1)c1ccccc1[N+](=O)[O-]	i	i	i	i	i
Cc1ccc(C)c(NCC(=O)NNC(=S)Nc2ccccc2)c1	i	22µM	i	i	i
CCOc1ccc(C(=O)Nc2cc(-c3nc4ccccc4[nH]3)ccc2Cl)cc1[N+](=O)[O-]	79µM	?	i	?	i
O=C(c1csnn1)N1CCC2(CCN(Cc3ccccc3)CC2)CC1	nt	i[12.7 µM]	nt	i	nt
O=C(Cn1cnc2c(nnn2Cc2ccccc2F)c1=O)NCc1ccco1	i	nt	i	89µM	i
CCNc1ccc(Br)cc(C(=O)/C=C/c2ccc(Cl)cc2Cl)c1=O	44.7µM	8.91µM	?	22.4µM	44.7µM
CCOC(=O)/C(C#N)=C1/C=CN(Cc2ccccc2)C=N1	i	i	i	i	i
CCOC(=O)c1c(C=O)c(C)n(Cc2ccc(Cl)cc2)c1C	?	i	i	i	i
Cc1ccc(/C(O)=C2/C(=O)C(=O)N(c3ccccn3)C2c2ccc(F)cc2)cc1 (centres undefined)	i	40µM	i	?	i
SMILES	JMJD2A Tudor inh	G9a inh	HP1b chromo inh	Sfp inh	BAZ2B block
CC(C)COC(=O)COc1cc(Cl)c(Cl)cc1Cl	nt	i[0.501 µM]	nt	nt	i
Cc1ccc2oc(-c3ccco3)nc2c1	i	i	i	i	i
COc1cc(C(C(=O)NC2CCCC2)N(Cc2ccco2)C(=O)c2snc(C(N)=O)c2N)cc(OC)c1OC (centres undefined)	i	i	i	i	i
CC(C)(C)OC(=O)C[C@H]1C/C=C\C[C@@H](CC(=O)N[C@@H](CO)Cc2ccccc2)C(=O)NCCOC1=O	i	nt	i	nt	nt
Cc1ccc2nc(-c3cc(NC(=O)COc4ccc(C)c(C)c4)ccc3Cl)oc2c1	i	i	i	nt	i
O=c1[nH]c(Nc2ccc(F)cc2)cc2ccccc12	i	11µM	i	i	i
Cc1nc2ccccn2c1C(=O)N/N=C/c1ccccc1	i	i[2.33 µM]	i	i	i
CC(C)CSc1nc2c(c(=O)[nH]c(=O)n2C)n1CCc1ccccc1	i	i	i	i	i
O=C(O)c1ccc(Nc2nc3ccccc3n3cnnc23)cc1	i	i	i	nt	i
CC1CCN(c2nc3ccc(C(=O)N4CCN(Cc5ccccc5)CC4)cc3s2)CC1	?	71µM	i	i	i
Cc1c(Cc2ccccc2)sc(N)c1C(N)=O	nt	2µM	nt	40µM	i
COc1ccc(S(=O)(=O)N2CCC(C(=O)N3CCc4ccccc4C3)CC2)cc1	i	i	i	i	i
C/C(=N/NS(=O)(=O)c1cccc([N+](=O)[O-])c1)c1ccncc1	i	35µM	i	i	?

Screening results: PubChem BioAssay, National Center for Advancing Translational Sciences (NCATS)
